Source: PubChem BioAssay (several laboratories)
GSIS activator: primary screen for activators of insulin secretion dependent on glucose, INS-1E cells, GLuc reporter luminescence | INS-1E GLuc reporter insulin secretion, 2-3 h | activation, % at 16.6 µM | actives 0.61% (n = 370,000) | AID 743287;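 active = lowest replicate activation of at least 40%, so every replicate reaches that level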;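 also: 0% = median of neutral control wells and 100% = median of IBMX positive control wells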
Neddylation inh: cullin neddylation inhibition | TR-FRET cullin neddylation, biochemical | inhibition, % at 25 µM | actives 0.58% (n = 360,000); in the data active = inhibition above about 36%
Bfl-1 A1 inh: inhibitors of the anti-apoptotic protein A1, read as caspase activation | MEF A1-2A-BIM cells, Caspase-Glo 3/7 luminescence, 3 h; percent of clofoctol response, vehicle zero | caspase activation, % (concentration not given with the values) | actives 0.066% (n = 330,000);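 active = over half of replicate activation scores above 10%, or exactly half above 10 with the replicate mean above 10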
dFosB activator: mouse delta FosB homodimer activation; purified delta FosB, TAMRA-CDK5 oligo fluorescence polarization; percent of positive-control signal above neutral wells; activation, % at 25 µM; actives 0.99% (n = 340,000);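 active = mean activation above about 17%, with every replicate also reaching it, limit read from the data, passing the limit was not always enough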
Target sequence (P13346 whole entry, looked up): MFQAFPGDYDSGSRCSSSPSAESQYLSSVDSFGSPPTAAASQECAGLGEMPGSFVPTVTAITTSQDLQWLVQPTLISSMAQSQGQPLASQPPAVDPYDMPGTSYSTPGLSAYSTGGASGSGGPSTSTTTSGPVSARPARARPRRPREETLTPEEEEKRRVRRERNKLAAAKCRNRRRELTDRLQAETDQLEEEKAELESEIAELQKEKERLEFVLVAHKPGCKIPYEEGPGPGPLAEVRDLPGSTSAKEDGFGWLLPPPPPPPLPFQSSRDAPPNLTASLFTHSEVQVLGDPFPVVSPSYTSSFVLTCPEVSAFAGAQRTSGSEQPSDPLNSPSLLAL
Vif inh: inhibitors of HIV Vif; actives 0.35% (n = 340,000); HEK293T cells, Vif self-association by quenched fluorescence, imaging, 24 h; inhibition, % at 7.49 µM; in the data active = inhibition above about 50%, passing the limit was not always enough
An asterisk follows results filed as active; ? = inconclusive; . = not tested or not shown. Hits are enriched below; roughly 1.9% of the tested compounds scored in any of these assays.

SMILES | GSIS activator | Neddylation inh | Bfl-1 A1 inh | dFosB activator | Vif inh
O=S(=O)(C/C(=C/CO)S(=O)(=O)c1ccccc1)c1ccccc1 | . | -4 | 0 | -2 | 62*
CC(C)NC(=O)N(C)C[C@H]1OCCCC[C@H](C)Oc2ccc(NC(=O)Nc3cccc4ccccc34)cc2C(=O)N([C@H](C)CO)C[C@H]1C | 9 | . | . | . | .
Cc1ccc(C)c(C(=O)Nc2nc3ccccc3[nH]2)c1 | 45* | 8 | -1 | 0 | 4
COc1cccc(-c2cn(CC[C@@H]3CC[C@H](NC(=O)CC4CC4)[C@H](CO)O3)nn2)c1 | 12 | . | . | . | .
C[C@H](CO)N1C[C@H](C)[C@@H](CN(C)S(=O)(=O)c2cccs2)Oc2c(NC(=O)CCCN(C)C)cccc2C1=O | -6 | . | . | . | .
OC(c1ccccc1)(c1ccccc1)C1CCN(CCCOc2ccc(F)cc2)CC1 | -42 | -2 | . | . | .
O=C(Cc1ccncc1)NCC[C@@H]1CC[C@@H](NC(=O)Nc2cccc(F)c2)[C@H](CO)O1 | -2 | . | . | . | .
O=C(C[C@@H]1C[C@@H]2c3cc(NC(=O)NC4CCCCC4)ccc3O[C@@H]2[C@@H](CO)O1)NCCc1ccccc1 | -4 | . | . | . | .
Cc1ccc(CSCc2ccc(C(=O)NCCCN3CCOCC3)o2)cc1 | -3 | 1 | 0 | -12 | -2
O=C(CC(=O)Nc1cccc(F)c1)Nc1cccc(F)c1 | -3 | -4 | 0 | -2 | -1
COc1ccc(S(=O)(=O)N2CCOCC2)cc1NC(=O)COc1ccc2c(C)cc(=O)oc2c1 | 11 | 32 | 0 | 11 | 5
Cc1ccc(CS(=O)Cc2ccc(C(=O)NCCc3ccccc3)o2)cc1 (stereo unspecified) | 5 | 0 | 1 | -9 | -9
O=C(Nc1ccccc1N1CCCCC1)c1ccc(Cl)cc1 | -24 | 8 | 7.3* | -7 | 1
Cc1cccc(NC(=O)Cn2c(O)c(N=NC(N)=S)c3ccccc32)c1 | -19 | -10 | 0 | 40* | -22
Oc1ccccc1Nc1nc(NCC2CCCO2)c2ccccc2n1 (stereo unspecified) | 8 | -3 | 0 | 25* | 0
COc1ccc(-c2csc3ncnc(Sc4nnnn4C)c23)cc1 | 12 | -142 | 2 | -3 | 25
Cc1noc(C)c1NC(=O)Nc1ccc2c(c1)CC(=O)N([C@H](C)CO)C[C@H](C)[C@@H](CN(C)S(=O)(=O)c1c(C)noc1C)O2 | 4 | . | . | . | .
CC(C)c1c(C(=O)N/N=C/c2cccc3ccccc23)nnn1-c1nonc1N | 75* | -8 | 0 | ? | 1
C[C@@H]1CCCCO[C@H](CN(C)Cc2ccc3c(c2)OCO3)[C@H](C)CN([C@H](C)CO)C(=O)c2cc(NC(=O)C3CCCCC3)ccc2O1 | -18 | . | . | . | .
CN1C(=O)c2cc(NC(=O)c3ccc(F)c(F)c3)ccc2OC[C@@H]2O[C@@H](CC(=O)N3CCOCC3)CC[C@@H]21 | 2 | . | . | . | .
CCCn1c(C)nc2c(c1=O)c1nc3ccccc3nc1n2CCC1=CCCCC1 | 61* | . | -1 | -29 | -25
COc1ccc(CN(C)C[C@H]2OCCCC[C@@H](C)Oc3ccc(NC(=O)Nc4ccc(C(F)(F)F)cc4)cc3C(=O)N([C@@H](C)CO)C[C@H]2C)cc1 | -13 | . | . | . | .
C(=C\c1ccc(C2[C@@H]3CN(Cc4ccccn4)C[C@H]2N3)cc1)/c1ccccc1 (stereo partly specified) | -28 | . | . | . | .
Cc1cc(-c2ccc(Cl)cc2)n2nc(C)cc2n1 | 80* | 8 | -2 | -10 | 0
CN(C)CCCN1C(=O)c2cccc3c([N+](=O)[O-])ccc(c23)C1=O | -29 | -11 | -1 | 19* | -19
Cc1cccc(C(=O)N2CCN(c3ccc(N4CCOCC4)nn3)CC2)c1 | -1 | . | 1 | -10 | -13
CN(C)C(=S)Nc1ccc([N+](=O)[O-])cc1 | 68* | -23 | 1 | 4 | -2
CCOCCCn1c(SCc2ccccc2)nnc1-c1ccncc1 | 78* | 7 | 0 | -5 | -10
C[C@H](CO)N1C[C@H](C)[C@H](CN(C)C)Oc2ccc(NS(=O)(=O)c3cccs3)cc2C1=O | 7 | . | . | . | .
C[C@@H]1CCCCO[C@H](CN(C)C(=O)c2ccccc2)[C@@H](C)CN([C@H](C)CO)C(=O)c2cc(NC(=O)C3CCCCC3)ccc2O1 | 5 | . | . | . | .
